Measurements as given in the supplement of paper PMC4206461.

Tested on: Pseudomonas aeruginosa PA14 dppA1-A5 penta mutant + pBBR5.DppA1 (PA14_58350)
Assay: respiration area under curve with compound as sole nitrogen source, 24 h (OmniLog AUC (arbitrary units)); higher = more respiration / better utilisation as nitrogen source, active = 2000 or more
Settings: plate: PM8
Experimental: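 Biolog Phenotype MicroArray plates PM6-PM8: each di/tripeptide is the sole nitrogen source. Tetrazolium reduction was read in the OmniLog for 24 h at 37°C and summarised as area under the respiration curve (arbitrary units). Values below 2000 count as no respiration. Strain is the SBP penta mutant complemented with DppA1 on a plasmid under its native promoter. Lys/His/Cys peptides are excluded.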

Row | Compound | respiration area under curve
1 | N[C@@H](Cc1ccc(O)cc1)C(=O)NCC(=O)NCC(=O)O | 9440 (active)
